Screening data as filed in PubChem.
An excerpt weighted towards active compounds, which were near 2.2% of everything screened.
GC-A act: GC-A stimulated cGMP production enhancers – HEK293 GC-A cells, cGMP TR-FRET, EC30 ANP, primary screen | Atrial natriuretic peptide receptor 1 (Homo sapiens), P16066 | 0% at EC30 ANP, 100% saturating ANP | activation, % at 10 µM | 370,000 compounds, 0.14% hits | AID 1671463, 2021; in the data active = activation above about 40%
ADAM10 inh: human ADAM10 inhibitors, primary screen, biochemical, QFRET, HTS; Disintegrin and metalloproteinase domain-containing protein 10 (Homo sapiens), O14672; recombinant ADAM10, EDANS/DABCYL FRET peptide cleavage, 3 h; inhibition, % at 7 µM; 370,000 compounds, 0.62% hits; AID 720582, 2013;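 active = inhibition above a per-campaign cutoff equal to the mean of compounds falling between control-based bounds plus 3 SD, cut at about 20% in these data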;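 note: 0% = DMSO wells while the 100% control is not disclosed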
Target sequence (O14672 214-748 limits assumed): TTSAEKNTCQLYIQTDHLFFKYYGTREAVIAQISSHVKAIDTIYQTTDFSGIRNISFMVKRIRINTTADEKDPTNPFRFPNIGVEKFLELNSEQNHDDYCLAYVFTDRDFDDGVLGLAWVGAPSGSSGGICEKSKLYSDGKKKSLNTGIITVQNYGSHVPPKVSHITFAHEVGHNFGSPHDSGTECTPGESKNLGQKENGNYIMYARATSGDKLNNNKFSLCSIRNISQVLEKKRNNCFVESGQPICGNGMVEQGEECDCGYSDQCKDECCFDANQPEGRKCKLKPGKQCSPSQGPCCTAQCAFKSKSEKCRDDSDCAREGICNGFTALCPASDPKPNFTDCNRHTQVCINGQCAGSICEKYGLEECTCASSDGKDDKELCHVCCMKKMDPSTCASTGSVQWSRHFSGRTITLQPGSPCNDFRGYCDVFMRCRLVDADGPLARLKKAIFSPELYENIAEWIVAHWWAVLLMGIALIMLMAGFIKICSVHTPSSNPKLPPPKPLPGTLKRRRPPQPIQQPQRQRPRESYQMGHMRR
NPR2 activator: human GC-B receptor activators, primary screen, HEK293 GC-B cells, cGMP TR-FRET, EC30 CNP; Atrial natriuretic peptide receptor 2 (Homo sapiens), P20594; 0% at EC30 CNP, 100% saturating CNP; activation, % at 10 µM; 370,000 compounds, 0.11% hits;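 active = activation at 10 µM reaching about 35% in either raw or pattern-adjusted values, limit read from the data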
KLK7 zymogen act: proKLK7 zymogen activators, primary screen, biochemical, fluorescence intensity; AID 652039, 2013; activation, % at 7 µM; Kallikrein-7 (Homo sapiens), P49862; purified proKLK7, EDANS-DABCYL substrate fluorescence; 100% is mature enzyme control, 0% vehicle; 370,000 compounds, 0.9% hits;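 active = activation above the mean of all tested compounds plus 3 SD, computed per campaign excluding outliers beyond control limits, cut at about 13% in these data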
ADAM17 inh: ADAM17 inhibitors, primary screen, biochemical, QFRET; Disintegrin and metalloproteinase domain-containing protein 17 (Homo sapiens), P78536; recombinant ADAM17, EDANS/DABCYL FRET peptide cleavage; inhibition, % at 6.95 µM; 370,000 compounds, 0.83% hits;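 active = inhibition above the mean of compounds lying between control limits plus 3 SD, set per campaign, cut at about 8.5% in these data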;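 note: 0% = DMSO-only wells as the low control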
proKLK7 act conf: proKLK7 zymogen activators, confirmation, biochemical, fluorescence intensity, triplicate. purified proKLK7, EDANS-DABCYL substrate fluorescence; scaled: vehicle 0, mature enzyme 100. activation, % at 7 µM. shares compounds with KLK7 zymogen act. AID 686949, 2013. 3,200 compounds, 68% hits;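 active = activation, as change over the incubation, above the mean of all tested compounds plus 3 SD, cut at about 13% in these data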
EDANS-DABCYL int: EDANS-DABCYL substrate optical interference, artefact control for kallikrein-7 zymogen activator project, biochemical, fluorescence intensity, high throughput; shares compounds with KLK7 zymogen act; no enzyme, 4 h; solvent 0%, active enzyme control 100%; activation, % at 7 µM; 3,200 compounds, 80% hits;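 active = activation above the all-compound mean plus 3 SD, ignoring values outside control-based bounds, cut at about 4.8% in these data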;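 note: value is the 4 h activation minus the activation read at time zero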
K7 EDANS ctr: counter-screen for kallikrein-7 activators: EDANS-DABCYL interference, dose response; shares compounds with KLK7 zymogen act; EDANS-DABCYL peptide fluorescence interference, no enzyme; EC50, µM; 250 compounds, 20% hits;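 active = compounds that raise the fluorescence signal in this interference counterscreen, with EC50 at or below 10 µM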;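 note: intact quenched peptide substrate alone read at 355 nm excitation and 520 nm emission; signal is fluorescence gain from T0 to T4 after four hours at room temperature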
An asterisk follows results filed as active; i = inactive; x = no result given; ! = repeats disagree.

SMILES	GC-A act	ADAM10 inh	NPR2 activator	KLK7 zymogen act	ADAM17 inh	proKLK7 act conf	EDANS-DABCYL int	others
C=CCN1[C@H](CC(C)C)COc2cc(N3CCSCC3)ccc2S1(=O)=O	-1	-2	6	1	-6	x	x
O=C(C1=C[C@H](c2ccc3c(c2)OCO3)C[C@H](OCCCCO)O1)N1CCN(Cc2ccccc2)CC1	-3	-9	-3	0	-3	x	x
Nc1c(C(=O)NCCN2CCOCC2)c2nc3ccccc3nc2n1-c1ccc2c(c1)OCO2	7	-34	4	0	-10	x	x
CCOc1ccc(NS(=O)(=O)c2ccc3c(c2)CCN3C(=O)C2CCC2)cc1	-1	3	3	-1	-1	x	x
Cc1ccc2cc3c(NC(=O)C(C)C)nn(C)c3nc2c1	-6	-35	-8	15*	-6	-9	-1
Cc1cc(OCC(C)CN2CCC(C(O)(c3ccccc3)c3ccccc3)CC2)ccc1Br (configuration not stated)	-14	7	-2	1	2	x	x
COc1ccc2c(CN3CCCCC3)cc(=O)oc2c1	3	i	-2	23*	-189	3	1
OCCNC(=S)Nc1ccc2nsnc2c1	2	-13	-2	4	-5	x	x
Cc1nn(-c2ccccn2)c2nc(-c3cccs3)cc(C(=O)N3CCOCC3)c12	-10	i	6	23*	i	32*	26*	K7 EDANS ctr=>70
O=C(O)CNC(=O)CC1S/C(=N/N=C/c2ccccc2O)NC1=O (configuration not stated)	-1	-52	2	21*	-19	34*	41*
O=C(OCC#CCSc1nnc(-c2cccc3ccccc23)o1)c1ccc(C(F)(F)F)cc1	-1	-3	1	x	-5	x	x
CCOC(=O)C(=NC(C)CC)NNc1ccc(Br)cc1 (configuration not stated)	-1	-11	4	16*	-4	24*	26*
CC(=O)c1ccc(NS(=O)(=O)c2ccccc2)cc1	-1	-15	3	-1	-2	x	x
CN(CCc1ccccc1)C(=O)c1ccc(NC(=O)Cc2ccc(NC(=O)C3CCN(C(=O)C4CC4)CC3)cc2)cc1	0	-14	-1	0	-1	x	x
O=C(O)c1cccc(NC(=O)C23CC4CC(C2)CC(n2cnc(Cl)n2)(C4)C3)c1	-2	10	1	1	-5	x	x
Cc1cc(=O)oc2c3c(cc(OCC(=O)N[C@@H](Cc4ccccc4)C(=O)O)c12)OC(C)(C)CC3	1	i	0	32*	i	41*	25*	K7 EDANS ctr=>69
COc1cccc(Oc2c(C)oc3c(CN4CCCCC4)c(O)ccc3c2=O)c1	-2	i	1	61*	i	61*	71*
CN(CCCOC(=O)c1occ2ccccc12)C1CN(Cc2cn(Cc3ccccc3Cl)nn2)S(=O)(=O)C1 (configuration not stated)	-5	2	-1	0	-3	x	x
CC1CCN(C(=O)COC(=O)c2ccccc2NCCO)CC1	-1	i	2	21*	-414	26*	22*
CN(C)c1ccc2c(=O)cc[nH]c2c1	6	i	-9	80*	i	72*	73*
CCCn1nc(C(=O)OCC(=O)Nc2ccc(C)cc2)c2ccccc2c1=O	-6	-11	1	1	1	x	x
CCc1cc(=O)oc2c(C)c(O)c(CN3CCCCC3)cc12	12	i	1	49*	i	64*	79*
Cc1ccc2nc3c(cc(C#N)c(=O)n3-c3nccs3)c(=O)n2c1	1	i	-3	25*	i	61*	73*
CCN(CC)CCCNC(=O)c1cc2cc(Cl)ccc2nc1N	-2	i	-2	17*	-168	26*	25*
O=C(Oc1ccc2c(=O)c(Oc3ccc4ccccc4c3)coc2c1)c1cccnc1	0	-232	-2	-2	-61	x	x
SMILES	GC-A act	ADAM10 inh	NPR2 activator	KLK7 zymogen act	ADAM17 inh	proKLK7 act conf	EDANS-DABCYL int	others
C=CS(=O)(=O)N(Cc1ccc(F)cc1)C(=C)C(=O)OC	5	-8	7	0	-5	x	x
CC[C@H](C)/C=C(C)/C=C/c1cc2c(cn1)C(=O)[C@@](C)(OC(C)=O)C(O)=C2Cl	5	-231	-5	86*	-61	108*	123*
C#CCN1CC(N(C)CCOC(=O)c2cc(C)cc(C)c2)CS1(=O)=O (configuration not stated)	1	1	3	-1	0	x	x
COc1ccc2c3c(n(C(=O)OC(C)(C)C)c2c1)C1CC=C(COC(C)=O)CN1CC3 (configuration not stated)	1	-244	-3	18*	-59	8	9.5*
O=C(OC12CCCN(C1)/C(=C/c1cccc(Cl)c1)C2)c1ccccc1 (configuration not stated)	2	4	-8	0	2	x	x
O=C(O)C1CC=CCC1C(=O)N1CCN(c2nc(-c3ccccc3)c3ccccc3n2)CC1 (configuration not stated)	-6	i	-1	80*	-223	2	-2
O=C(Nc1ccc2c(c1)OCO2)c1cc(-c2ccc(O)cc2)on1	3	-25	1	20*	-12	21*	14*	K7 EDANS ctr=i
COC(=O)[C@@]1(C(C)C)N=C(c2cc(OC)c(OC)c(OC)c2)[C@]2(O1)C(=O)N(Cc1cn(Cc3ccccc3)nn1)c1ccc(F)cc12	-29	-3	-21	0	-2	x	x
O=C(c1ccc(F)cc1F)N(Cc1ccccn1)CC1CCCO1 (configuration not stated)	4	3	1	1	3	x	x
CNc1ccc(/C=C\CCCO)cn1	1	i	2	16*	-340	15*	18*
CCCC[n+]1c2ccccc2cc2ccccc21	7	i	3	65*	-244	70*	74*
O=C(NCc1ccco1)/C(=C/c1ccc(C(F)(F)F)cc1)c1nc2ccccc2[nH]1	0	-120	-4	61*	-37	84*	96*
Cc1ccc(C=Nc2ccccc2C(N)=O)cc1	-1	i	-3	19*	-389	40*	31*	K7 EDANS ctr=>70
Cc1cccc(-n2c3nc(=O)[nH]c(=O)c-3cc3c(C)nn(-c4ccccc4)c32)c1C	0	i	-4	14*	i	46*	58*
